Assay results from the supplement of paper PMC9262897, “Low-cost anti-mycobacterial drug discovery using engineered E. coli” (Nature Communications, 2022).
Structures can show the parent of a compound that is named as a salt. ± gives the standard deviation of the averaged measurements.

Assays:
Experiment in all cases: growth (OD600 after 10 h); higher = more growth (less inhibition)
[1] = test system: E. coli TESEC Alr+ wild-type control; details: compound 0.1 mM; raw OD600 reference: median of DMSO wells 0.241, cell-free background 0.041
Procedure: (§1)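 TESEC Mtb Alr E. coli, or the Alr+ wild-type control, in 384-well plates with Prestwick library compounds at 0.1 mM and 1% DMSO, across arabinose induction levels of 1E3 to 1E7 nM. Growth is read as OD600 after 10 h at 37 °C in triplicate biological replicates.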

[2] = test system: E. coli TESEC Mtb Alr; details: compound 0.1 mM
Procedure: as §1

[3] = test system: E. coli TESEC Mtb Asd; details: compound 0.1 mM
Procedure: (§2)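 TESEC E. coli strains in which the native enzyme is deleted and replaced by arabinose-inducible Mtb Asd, DapB, CysH or TrpD, each grown in its selective medium. Strains were screened against the Prestwick library at 0.1 mM and 1% DMSO in 384-well format at low and high arabinose induction. Growth is read as OD600 after 10 h in triplicate.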

[4] = test system: E. coli TESEC Mtb DapB; details: compound 0.1 mM
Procedure: as §2

[5] = test system: E. coli TESEC Alr+ wild-type control; details: compound 0.1 mM; raw OD600 reference: median of DMSO wells 0.49, cell-free background 0.052
Procedure: (§3)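 TESEC Mtb Alr E. coli (ΔaraC ΔtolC ΔentC Δalr ΔdadX, arabinose-inducible Mtb Alr) or the Alr+ wild-type control strain, grown in defined M9-fructose medium without D-alanine in 96-well plates with Prestwick library compounds at 0.1 mM and 1% DMSO. Low Alr induction is 0.1 µM arabinose and high induction is 10 mM arabinose.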

[6] = test system: E. coli TESEC Mtb Alr; details: compound 0.1 mM; remark: listed apart in the source
Procedure: as §3

[7] = arabinose 1000 nM, raw OD600 reference: median of DMSO wells 0.294, cell-free background 0.041
[8] = arabinose 10000 nM, raw OD600 reference: median of DMSO wells 0.264, cell-free background 0.041
[9] = arabinose 100000 nM, raw OD600 reference: median of DMSO wells 0.201, cell-free background 0.041
[10] = arabinose 1000000 nM, raw OD600 reference: median of DMSO wells 0.193, cell-free background 0.041
[11] = arabinose 10000000 nM, raw OD600 reference: median of DMSO wells 0.146, cell-free background 0.041
[12] = arabinose induction (level): High, raw OD600 reference: median of DMSO wells 0.331, cell-free background 0.041
[13] = arabinose induction (level): Low, raw OD600 reference: median of DMSO wells 0.417, cell-free background 0.041
[14] = arabinose induction (level): High, raw OD600 reference: median of DMSO wells […], cell-free background 0.041
[15] = arabinose induction (level): Low, raw OD600 reference: median of DMSO wells 0.227, cell-free background 0.041
[16] = arabinose 100 nM, raw OD600 reference: median of DMSO wells 0.413, cell-free background 0.052
[17] = arabinose 10000000 nM, raw OD600 reference: median of DMSO wells […], cell-free background 0.052

Compound	growth [1]	growth [2, 7]	growth [2, 8]	growth [2, 9]	growth [2, 10]	growth [2, 11]	growth [3, 12]	growth [3, 13]	growth [4, 14]	growth [4, 15]	growth [5]	growth [6, 16]	growth [6, 17]
CCCCNc1ccc(C(=O)OCCOCCOCCOCCOCCOCCOCCOCCOCCOC)cc1 [Benzonatate]	0.241 ± 0.0078	0.279 ± 0.0063	0.252 ± 0.011	0.217 ± 0.0091	0.148 ± 0.006	0.157 ± 0.0052	0.245 ± 0.012	0.405 ± 0.0093	0.17 ± 0.017	0.206 ± 0.036	0.444 ± 0.033	0.407 ± 0.012	0.264 ± 0.12
CN(C)C/C=C(/c1ccc(Br)cc1)c1cccnc1 [Zimelidine dihydrochloride monohydrate]	0.2066 ± 0.0016	0.261 ± 0.0081	0.255 ± 0.028	0.192 ± 0.028	0.153 ± 0.0035	0.134 ± 0.0035	0.237 ± 0.037	0.413 ± 0.022	0.168 ± 0.0086	0.261 ± 0.12	0.445 ± 0.04	0.397 ± 0.01	0.303 ± 0.028
CC(=O)OCC1=C(C(=O)O)N2C(=O)[C@@H](NC(=O)Cc3cccs3)[C@H]2SC1 [Cephalothin sodium salt]	0.305 ± 0.0066	0.334 ± 0.017	0.209 ± 0.0072	0.283 ± 0.03	0.172 ± 0.0079	0.174 ± 0.0022	0.421 ± 0.021	0.421 ± 0.058	0.206 ± 0.013	0.258 ± 0.0063	0.447 ± 0.04	0.332 ± 0.027	0.35 ± 0.015
C[C@@H]1C[C@H]2[C@@H]3C[C@H](F)C4=CC(=O)C=C[C@]4(C)[C@@]3(Cl)[C@@H](O)C[C@]2(C)[C@H]1C(=O)COC(=O)C(C)(C)C [Clocortolone pivalate]	0.24 ± 0.0038	0.307 ± 0.0044	0.29 ± 0.013	0.206 ± 0.031	0.2 ± 0.027	0.151 ± 0.0033	0.198 ± 0.0099	0.322 ± 0.059	0.21 ± 0.0076	0.254 ± 0.0078	0.477 ± 0.013	0.433 ± 0.0058	0.377 ± 0.017
C[C@]12C=CC(=O)C=C1CC[C@@H]1[C@@H]2C(=O)C[C@@]2(C)[C@H]1CC[C@]2(O)C(=O)CO [Prednisone]	0.221 ± 0.01	0.298 ± 0.017	0.256 ± 0.0052	0.203 ± 0.012	0.173 ± 0.0063	0.162 ± 0.0056	0.237 ± 0.029	0.414 ± 0.042	0.185 ± 0.0094	0.267 ± 0.014	0.479 ± 0.044	0.412 ± 0.005	0.352 ± 0.019
O=C1c2c(O)cccc2Cc2cccc(O)c21 [Anthralin]	0.161 ± 0.0039	0.159 ± 0.018	0.169 ± 0.017	0.205 ± 0.0082	0.151 ± 0.0087	0.182 ± 0.0047	0.22 ± 0.013	0.306 ± 0.13	0.246 ± 0.017	0.229 ± 0.051	0.339 ± 0.015	0.29 ± 0.034	0.239 ± 0.03
CC/C(=C(/CC)c1ccc(O)cc1)c1ccc(O)cc1 [Diethylstilbestrol]	0.0422 ± 0.0023	0.04 ± 0.0015	0.0413 ± 0.0044	0.0436 ± 0.0041	0.0394 ± 0.00096	0.0457 ± 0.0042	0.169 ± 0.011	0.0743 ± 0.016	0.171 ± 0.013	0.198 ± 0.012	0.0495 ± 0.0011	0.0551 ± 0.0059	0.0557 ± 0.0043
C[C@H](CCC(=O)O)[C@H]1CC[C@H]2[C@@H]3[C@H](O)C[C@@H]4C[C@H](O)CC[C@]4(C)[C@H]3CC[C@]12C [Chenodiol]	0.247 ± 0.0086	0.263 ± 0.0097	0.221 ± 0.0073	0.278 ± 0.021	0.146 ± 0.0057	0.143 ± 0.0086	0.216 ± 0.071	0.289 ± 0.049	0.168 ± 0.026	0.179 ± 0.0059	0.439 ± 0.059	0.392 ± 0.0058	0.209 ± 0.02
Cn1c(=O)c2c(ncn2CC(=O)O)n(C)c1=O [Acefylline]	0.248 ± 0.0081	0.307 ± 0.01	0.253 ± 0.0048	0.21 ± 0.0073	0.191 ± 0.0048	0.138 ± 0.0046	0.297 ± 0.04	0.433 ± 0.014	0.196 ± 0.0038	0.207 ± 0.021	0.457 ± 0.013	0.408 ± 0.007	0.347 ± 0.01
N[C@H]1CONC1=O [(S)-(-)-Cycloserine]	0.247 ± 0.0025	0.0382 ± 0.001	0.0389 ± 0.0016	0.217 ± 0.0065	0.188 ± 0.012	0.108 ± 0.0032	0.329 ± 0.034	0.354 ± 0.038	0.211 ± 0.015	0.276 ± 0.051	0.558 ± 0.063	0.045 ± 0.00044	0.13 ± 0.0078
CCOC(=O)C1=C(COCCN)NC(C)=C(C(=O)OC)C1c1ccccc1Cl (centres undefined) [Amlodipine]	0.231 ± 0.0038	0.2004 ± 0.0019	0.23 ± 0.022	0.179 ± 0.0029	0.0929 ± 0.0035	0.104 ± 0.0021	0.132 ± 0.0075	0.136 ± 0.0072	0.155 ± 0.077	0.205 ± 0.017	0.566 ± 0.028	0.398 ± 0.0055	0.282 ± 0.011
N/C(=N\C(=O)c1nc(Cl)c(N)nc1N)NCc1ccccc1 [Benzamil hydrochloride]	0.14 ± 0.0042	0.196 ± 0.0093	0.256 ± 0.0065	0.15 ± 0.0096	0.111 ± 0.0026	0.161 ± 0.0069	0.163 ± 0.006	0.199 ± 0.0084	0.213 ± 0.023	0.232 ± 0.013	0.502 ± 0.034	0.41 ± 0.0064	0.299 ± 0.0065
O=S(=O)(O)c1cc(O)ccc1O [Ethamsylate]	0.252 ± 0.0066	0.311 ± 0.0039	0.258 ± 0.0087	0.206 ± 0.018	0.182 ± 0.0086	0.13 ± 0.0042	0.211 ± 0.034	0.391 ± 0.0046	0.191 ± 0.013	0.244 ± 0.025	0.525 ± 0.079	0.41 ± 0.015	0.344 ± 0.022
